The source of these data is PubChem BioAssay (NCI).

This is part of a sample that, as a whole, favours compounds with a hit. Of some 83,000 tested, about 20% had one in any assay.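 Method: cells in 96-well plates; compound added at one concentration; 48 h incubation; percent growth measured; values under 10 scored active.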 Calls of active or inactive are those of the source.

This assay relates to BT-549 breast. In words: NCI-60 one-dose screen, 48 h (100 = growth as untreated, 0 = no growth, -100 = all killed). Particulars: 10 µM unless noted.
In the case of `NC(N)=Nc1ccc(Oc2cccc(Nc3ccc(Cl)c(C(F)(F)F)c3)c2)cn1`, the growth was 16.5% (inactive). The result for `CCN1CCN(Cc2ccc(C(=O)Nc3ccc(C)c(Oc4ccc(-c5[nH]nc6ncnc(N)c56)cc4)c3)cc2C(F)(F)F)CC1` reads 109% (inactive); that for `COc1ccc(NC(=O)Nc2ccc3c(ccn3C(=O)c3cccc(F)c3)c2)cc1`, 76.2% (inactive). The result for `CCn1c(SCC(=O)Nc2cccc(C(=O)/C=C/c3ccccc3Cl)c2)nc2ccccc2c1=O` reads 105% (inactive); that for `COc1ccc(-c2nn(-c3ccc(S(C)(=O)=O)cc3)cc2/C=N/O)cc1`, 112% (inactive); that for `NC(N)=Nc1ccc(Oc2ccc(Nc3ccc(Cl)c(C(F)(F)F)c3)cc2)cc1`, 86.1% (inactive). The result for `COc1ccc(NC(=O)CSc2nnc(-c3ccc4nc(-c5ccc(OC)c(OC)c5)[nH]c4c3)o2)cc1OC` reads 90.7% (inactive); that for `Cc1ccc(-n2c(/C=C3\C(=O)Nc4ccccc43)ccc2CO)cc1`, 66.6% (inactive). As to `O=C(NNc1nc2cc(F)ccc2n2c(CO)ccc12)c1cnccn1`, the growth was 22.6% (inactive). As to `Nc1ccccc1NC(=O)c1ccc(NC(=O)C/C=C/c2cccnc2)cn1`, the growth is 3.27% (active). Regarding `Cn1ccnc1C(=O)/C=C/c1ccc(CNC(=O)c2c(F)c(F)c(F)c(F)c2F)cc1`, the growth was 74.1% (inactive). The result for `C#C[C@]1(O)CC[C@H]2[C@@H]3CC=C4c5sc(-c6cccc(O)c6)nc5CC[C@]4(C)[C@H]3CC[C@@]21C` reads -22.8% (active). The result for `COc1cc2c(cc1OC)C(Sc1ccc(F)cc1)c1c(nc(N)c(C#N)c1N)O2` (stereo not drawn) reads 77.6% (inactive); that for `N#Cc1cn(Cc2ccc(Cl)cc2Cl)c(C(=O)c2ccc(Br)cc2)c1N`, 108% (inactive). The result for `O=C(O)c1ccc(-n2cc(CNc3cc(F)c(F)c(F)c3)c(-c3cccc(F)c3)n2)cc1` reads 107% (inactive); that for `CCc1cccc(NC(=O)CNc2cc(S(=O)(=O)N(C)C)cc(C)c2C)c1`, 97.3% (inactive). On to `COc1ccc2c(c1)c(-c1cc(N)n3nc(-c4cn(C)c5ccc(OC)cc45)cc3n1)cn2C`, for which the growth is 117% (inactive).

Consider `C=C(C=O)[C@@H]1CC[C@]2(COC(C)=O)CC[C@]3(C)C(CC[C@@H]4[C@@]5(C)CC[C@H](OC(C)=O)C(C)(C)[C@@H]5CC[C@]43C)[C@@H]12` (stereo partly drawn), for which the growth was 11.1% (inactive). Consider `COc1ccc(-c2nc3ccc(-c4nnc(SCC(=O)Nc5ccc(C(=O)/C=C/c6ccc(Cl)cc6)cc5)o4)cc3[nH]2)cc1`, for which the growth was 98.2% (inactive). The result for `COc1ccc(/C=C(\C#N)C(=O)N2c3ccccc3Sc3ccc(SC)cc32)cc1F` reads 104% (inactive). As to `O=C(CNc1nc(-c2cccc([N+](=O)[O-])c2)cs1)Nc1cccc(Cl)c1`, the growth was 91.7% (inactive). The result for `CC1(C)CC[C@]23CC[C@]4(C)[C@H](CC[C@@H]5[C@@]6(C)CCCN(CO)C(C)(C)[C@@H]6CC[C@]54C)[C@H]2[C@H]1OC3` reads 85.5% (inactive); that for `C=C(C=O)[C@@H]1CC[C@]2(C)[C@H](CC=C3[C@H]4[C@@H](C)[C@H](C)CC[C@]4(C(=O)OC)CC[C@]32C)[C@@]1(C)CCC#N`, 12% (inactive). The result for `CN(C)C(=O)c1cc(-c2ccc3ncnc(NCc4ccccc4)c3c2)cnc1N` reads 111% (inactive); that for `O=S(=O)(NCCCNc1nccc(-c2[nH]c(-c3ccccc3)nc2-c2ccc(Cl)c(O)c2)n1)c1cccc2ccccc12`, 46% (inactive). Turning to `Nc1ccccc1NC(=O)c1ccc(NC(=O)C/C=C/c2cccnc2)cc1`, the growth was 25.1% (inactive). The result for `COc1cc(-c2nc(SCCC(C)C)nc(NNC(=O)c3ccncc3)c2C#N)cc(OC)c1OC` reads 104% (inactive). The result for `O=C(NNc1nc2cc(F)c(F)cc2n2cccc12)c1cnccn1` reads 43.7% (inactive).
